Results filed as inconclusive are left out. Activity calls are given as the source filed them. Calls follow the shape of the dose curve; as a rule, active = well fitted curve in the direction sought with a large enough effect; inconclusive = small, poorly fitted or top-dose-only effect, or another doubt; inactive = no such curve, though single readings can be large; an effect the other way counts as inactive or inconclusive.
Columns and labels:
[1] = molecular target: Calcium and integrin-binding protein 1 (Homo sapiens) (UniProt Q99828); assay: Primary qHTS for Identification of Calcium Integrin Binding Protein 1 (CIB1) Competitor (AID 1508620);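 also: GST tagged CIB1 binding a fluorescein labelled alphaIIb integrin peptide tracer; top concentration of the series differs between compounds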
How it was run: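 CIB1-GST (1 uM final) and compound incubated 15 min at room temperature before adding FITC-alphaIIb peptide tracer (100 nM final). Competition for binding read by fluorescence polarization (ex 480, em 540) after another 15 min at room temperature.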

[2] = Primary qHTS for inhibitors of nuclear receptor binding SET domain protein 2 (NSD2) in an isogenic RCH-ACV NSD2 p.E1099K mutant (9B) (AID 1645876); also: nearly all actives have a fitted effect of over 70% in size
[3] = Primary qHTS for inhibitors of nuclear receptor binding SET domain protein 2 (NSD2) in an RCH-ACV wild type WT cells (2C) (AID 1645877); also: nearly all actives have a fitted effect of over 70% in size
% is scaled to controls: 0 for no effect and ±100 for the full control effect.

Calcium and integrin-binding protein 1 (Homo sapiens), sequence (Q99828 whole entry, looked up): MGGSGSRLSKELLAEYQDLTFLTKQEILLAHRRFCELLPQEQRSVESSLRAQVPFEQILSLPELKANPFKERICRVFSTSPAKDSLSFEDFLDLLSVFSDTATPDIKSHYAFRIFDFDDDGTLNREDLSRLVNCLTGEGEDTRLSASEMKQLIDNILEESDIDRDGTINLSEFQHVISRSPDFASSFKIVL

CCN1CCN(C(=O)N[C@@H](C(=O)N[C@@H]2C(=O)N3[C@@H]2SC(C)(C)[C@@H]3C(=O)O)c2ccccc2)C(=O)C1=O
inactive: Potency [1] | Potency [2] | Potency [3]

COc1cc([C@@H](O[C@@H]2O[C@H](CO)[C@@H](O)[C@H](O)[C@H]2O)[C@@H]2CO[C@H](c3ccc(O)c(OC)c3)[C@H]2CO)ccc1O
inactive: Potency [1] | Potency [2] | Potency [3]

CC1=C2CC(=O)C(C)CC/C=C(\C)CC2OC1=O (configuration not stated)
inactive: Potency [1] | Potency [2] | Potency [3]

C[C@@H]1C[C@@H](O)[C@@]23CO[C@]2(CO)C[C@@H](O)CC3[C@@]12CC(c1ccoc1)OC2=O (some centres not stated)
inactive: Potency [1] | Potency [2] | Potency [3]

COc1cc(C(CO)C(OC2OC(CO)C(O)C(O)C2O)c2ccc(O)c(OC)c2)ccc1O (configuration not stated)
inactive: Potency [1] | Potency [2] | Potency [3]

COC(=O)C1=CO[C@@H](O[C@@H]2O[C@H](CO)[C@@H](O)[C@H](O)[C@H]2O)[C@H]2[C@@H]1C=C[C@]21C=C([C@H](C)OC(=O)/C=C/c2ccc(O[C@@H]3O[C@H](CO)[C@@H](O)[C@H](O)[C@H]3O)cc2)C(=O)O1
inactive: Potency [1] | Potency [2] | Potency [3]

CCC(C)/C=C(C)/C=C/C1=CC2=C(Cl)C(=O)C(C)(OC(C)=O)C(=O)C2=CN1C(CCCN=C(N)N)C(=O)O (configuration not stated)
inactive: Potency [1] | Potency [2] | Potency [3]

O=C(OC[C@H]1O[C@@H](Oc2ccccc2COC(=O)C2(O)C=CCCC2O)[C@H](O)[C@@H](O)[C@@H]1O)c1ccccc1 (some centres not stated)
inactive: Potency [1] | Potency [2] | Potency [3]

CC(O)CCc1ccc(O[C@@H]2O[C@H](CO)[C@@H](O)[C@H](O)[C@H]2O)cc1 (some centres not stated)
inactive: Potency [1] | Potency [2] | Potency [3]

C[C@H](/C=C/[C@@]1(O)[C@H](C)CC(=O)CC1(C)C)O[C@@H]1O[C@H](CO[C@@H]2OC[C@@H](O)[C@H](O)[C@H]2O)[C@@H](O)[C@H](O)[C@H]1O
inactive: Potency [1] | Potency [2] | Potency [3]

CC1(CO)CCCC2(C)C1C(OC(=O)c1ccccc1)CC1C(=O)OCC12O (configuration not stated)
inactive: Potency [1] | Potency [2] | Potency [3]

CC(=O)c1ccc(O[C@@H]2O[C@H](CO[C@@H]3OC[C@@H](O)[C@H](O)[C@H]3O)[C@@H](O)[C@H](O)[C@H]2O)cc1
inactive: Potency [1] | Potency [2] | Potency [3]

O=C(OCc1ccccc1O[C@@H]1O[C@H](CO)[C@@H](O)[C@H](O)[C@H]1O)C1(O)C=CCCC1O (some centres not stated)
inactive: Potency [1] | Potency [2] | Potency [3]

CC(C)C1CCC(CO)=CC1/C=C(\CO)C(=O)OCC1(O)CCC(C(C)C)C2C=C(C(=O)O)COC(=O)C21 (configuration not stated)
inactive: Potency [1] | Potency [2] | Potency [3]

COC(=O)[C@H](O)[C@H]1C(C)(C)[C@H](OC(C)=O)[C@@]2(O)C(=O)[C@]1(C)C1CC[C@]3(C)C(CC(=O)O[C@H]3c3ccoc3)[C@]13O[C@@H]32 (some centres not stated)
inactive: Potency [1] | Potency [2] | Potency [3]

CC(C)CC(=O)O[C@@H]1O[C@H](CO)[C@@H](O[C@H]2O[C@H](C)[C@@H](N[C@H]3C=C(CO)[C@@H](O[C@H]4O[C@H](CO)[C@@H](O[C@H]5O[C@H](CO)[C@@H](O[C@H]6O[C@H](CO)[C@@H](O)[C@H](O)[C@H]6O)[C@H](O)[C@H]5O)[C@H](O)[C@H]4O)[C@H](O)[C@H]3O)[C@H](O)[C@H]2O)[C@H](O)[C@H]1O
inactive: Potency [1] | activity change, negative = viability loss [2] 3.07% [at 9.23 µM] | outcome [3] inactive [at 9.23 µM]

COC1OC(OC)C(O)(CCC2(C)C(C)CCC3(C)C2CC(O)C(O)C32CO2)C1O (configuration not stated)
inactive: Potency [1] | Potency [2] | Potency [3]

CC(=O)O[C@@H]1C(O)C[C@@]2(C)C(CC[C@@H](C)C23Cc2c(O)cc4c(c2O3)CNC4=O)C1(C)C (some centres not stated)
inactive: Potency [1] | Potency [2] | Potency [3]

O=C(O)CCc1cc2ccoc2cc1O[C@@H]1O[C@H](CO)[C@@H](O)[C@H](O)[C@H]1O
inactive: Potency [1] | Potency [2] | Potency [3]

CC(=O)O[C@H]1C[C@@]2(C)[C@@H](CC[C@H]3[C@@]4(C)C=CC(=O)[C@@H](C)[C@@H]4[C@H](OC(C)=O)C(=O)[C@@]32C)/C1=C(\CCC=C(C)C)C(=O)O
inactive: Potency [1] | Potency [2] | Potency [3]

O=C(O[C@H]1[C@H](Oc2ccc(O)cc2CO)O[C@H](CO)[C@@H](O)[C@@H]1O)c1ccccc1
inactive: Potency [1] | Potency [2] | Potency [3]

COC(=O)CCC1(C)C(C(C)(C)O)C(O)CC2(C)Oc3c(C)c4c(c(OC)c3CC21)C(=O)OC4 (configuration not stated)
inactive: Potency [1] | Potency [2] | Potency [3]

CC1=CC2=C(C)C(=O)C(C)(O)C(O)C2CO1 (configuration not stated)
inactive: Potency [1] | Potency [2] | Potency [3]

CC(NC(=O)CC(=O)O)C(=O)Nc1ccccc1C(N)=O (configuration not stated)
inactive: Potency [1] | Potency [2] | Potency [3]

From PubChem BioAssay (NCATS)
